Test results from paper PMC7862700, “An all-to-all approach to the identification of sequence-specific readers for epigenetic DNA modifications on cytosine”.

Assays:
Test in all cases: DAPPL (digital affinity profiling via proximity ligation, sequencing); 10 mM Tris-HCl pH 7.5, 50 mM NaCl, 1 mM DTT, 4% glycerol, room temperature, 30 min; GST-TFs on glutathione beads, 16-mer random dsDNA library, 0.1% formaldehyde crosslink after washing; high values mean tight binding
[1] = molecular target: T1, ELK1 (Homo sapiens, UniProt P19419 1-428); conditions: protein: recombinant; tags: N-terminal GST; dsDNA, one strand shown
T1 sequence: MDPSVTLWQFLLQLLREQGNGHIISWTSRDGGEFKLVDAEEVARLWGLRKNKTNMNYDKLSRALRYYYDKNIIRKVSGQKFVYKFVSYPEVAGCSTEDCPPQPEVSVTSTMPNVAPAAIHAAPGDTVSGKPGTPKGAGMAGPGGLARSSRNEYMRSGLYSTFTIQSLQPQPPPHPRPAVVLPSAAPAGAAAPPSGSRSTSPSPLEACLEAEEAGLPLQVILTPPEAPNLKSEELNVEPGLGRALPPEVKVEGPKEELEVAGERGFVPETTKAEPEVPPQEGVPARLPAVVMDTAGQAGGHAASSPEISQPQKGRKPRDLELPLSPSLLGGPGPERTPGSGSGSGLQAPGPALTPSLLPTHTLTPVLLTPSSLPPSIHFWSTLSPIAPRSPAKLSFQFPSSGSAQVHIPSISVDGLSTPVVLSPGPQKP
Outline: (§1)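 GST fusions of human transcription factors were expressed in yeast and captured with glutathione beads. Once given DNA barcodes and pooled alongside a tag-only sample, they were incubated for 30 min at room temperature with 200 nmole of a random double-stranded 16-mer DNA library in Tris/NaCl/DTT/glycerol buffer, then washed, crosslinked (0.1% formaldehyde), proximity-ligated, PCR-amplified and sequenced on an Illumina NextSeq500. The binding signal of each hexamer is its read frequency for a factor divided by its frequency for the tag-only sample.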

[2] = molecular target: T2, ERG (Homo sapiens, UniProt P11308 1-479); conditions: protein: recombinant; tags: N-terminal GST; dsDNA, one strand shown
T2 sequence: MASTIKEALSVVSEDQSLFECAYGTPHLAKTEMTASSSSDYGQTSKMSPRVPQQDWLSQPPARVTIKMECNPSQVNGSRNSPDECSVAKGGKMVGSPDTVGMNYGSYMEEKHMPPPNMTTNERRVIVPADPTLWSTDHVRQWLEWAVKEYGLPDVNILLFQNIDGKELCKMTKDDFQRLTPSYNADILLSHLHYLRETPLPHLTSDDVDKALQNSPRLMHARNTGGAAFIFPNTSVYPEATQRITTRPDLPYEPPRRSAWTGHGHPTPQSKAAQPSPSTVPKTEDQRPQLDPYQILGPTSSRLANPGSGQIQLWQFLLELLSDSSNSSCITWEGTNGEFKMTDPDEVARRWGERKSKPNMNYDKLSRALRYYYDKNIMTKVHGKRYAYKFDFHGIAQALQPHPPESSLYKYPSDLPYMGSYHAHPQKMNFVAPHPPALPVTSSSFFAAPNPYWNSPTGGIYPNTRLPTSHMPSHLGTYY
Outline: as §1

[3] = molecular target: T3, EHF (Homo sapiens, UniProt Q9NZC4 1-300); conditions: protein: recombinant; tags: N-terminal GST; dsDNA, one strand shown
T3 sequence: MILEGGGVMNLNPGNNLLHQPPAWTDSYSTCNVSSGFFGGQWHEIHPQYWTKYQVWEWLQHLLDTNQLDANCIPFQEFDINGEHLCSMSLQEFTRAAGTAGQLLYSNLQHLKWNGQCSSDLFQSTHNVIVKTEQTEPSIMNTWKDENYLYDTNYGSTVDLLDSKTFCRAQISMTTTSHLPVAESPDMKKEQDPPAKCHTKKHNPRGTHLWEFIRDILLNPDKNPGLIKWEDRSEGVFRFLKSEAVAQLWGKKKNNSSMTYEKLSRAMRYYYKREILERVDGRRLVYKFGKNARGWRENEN
Outline: as §1

[4] = molecular target: SPI1 (Homo sapiens, UniProt P17947 1-270); conditions: protein: recombinant; tags: N-terminal GST; dsDNA, one strand shown
Outline: as §1

[5] = molecular target: T4, ELK3 (Homo sapiens, UniProt P41970 1-407); conditions: protein: recombinant; tags: N-terminal GST; dsDNA, one strand shown
T4 sequence: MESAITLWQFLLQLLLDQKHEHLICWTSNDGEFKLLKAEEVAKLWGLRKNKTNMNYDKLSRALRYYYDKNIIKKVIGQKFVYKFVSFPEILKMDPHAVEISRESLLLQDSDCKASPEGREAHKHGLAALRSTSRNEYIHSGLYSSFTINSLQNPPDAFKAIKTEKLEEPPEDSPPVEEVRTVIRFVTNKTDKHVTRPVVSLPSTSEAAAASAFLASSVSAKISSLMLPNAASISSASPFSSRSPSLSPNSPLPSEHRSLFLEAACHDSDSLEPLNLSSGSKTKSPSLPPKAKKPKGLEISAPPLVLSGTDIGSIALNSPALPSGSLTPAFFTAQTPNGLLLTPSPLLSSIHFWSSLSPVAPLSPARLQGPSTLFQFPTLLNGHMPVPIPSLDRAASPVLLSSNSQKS
Outline: as §1

[6] = molecular target: HSF1 (Homo sapiens, UniProt Q00613 1-529); conditions: protein: recombinant; tags: N-terminal GST; chain copies: 3; dsDNA, one strand shown
Sequence of HSF1 (Q00613 whole entry): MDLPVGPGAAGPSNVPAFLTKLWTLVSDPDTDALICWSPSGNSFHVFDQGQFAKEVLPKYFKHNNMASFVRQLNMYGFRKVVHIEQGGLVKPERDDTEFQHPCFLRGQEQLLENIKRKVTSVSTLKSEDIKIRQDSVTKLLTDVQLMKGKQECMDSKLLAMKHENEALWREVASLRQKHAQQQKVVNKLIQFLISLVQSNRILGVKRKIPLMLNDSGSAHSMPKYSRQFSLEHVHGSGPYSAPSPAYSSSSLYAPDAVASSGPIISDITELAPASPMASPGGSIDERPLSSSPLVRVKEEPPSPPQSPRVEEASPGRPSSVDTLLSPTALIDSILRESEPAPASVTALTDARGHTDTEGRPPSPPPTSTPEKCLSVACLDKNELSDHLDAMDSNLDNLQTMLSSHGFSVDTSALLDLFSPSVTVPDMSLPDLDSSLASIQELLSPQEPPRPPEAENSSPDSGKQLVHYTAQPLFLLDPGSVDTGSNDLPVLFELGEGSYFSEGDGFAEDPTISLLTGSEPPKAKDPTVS
Outline: as §1

[7] = molecular target: T5, SPIC (Homo sapiens, UniProt Q8N5J4 1-248); conditions: protein: recombinant; tags: N-terminal GST; dsDNA, one strand shown
T5 sequence: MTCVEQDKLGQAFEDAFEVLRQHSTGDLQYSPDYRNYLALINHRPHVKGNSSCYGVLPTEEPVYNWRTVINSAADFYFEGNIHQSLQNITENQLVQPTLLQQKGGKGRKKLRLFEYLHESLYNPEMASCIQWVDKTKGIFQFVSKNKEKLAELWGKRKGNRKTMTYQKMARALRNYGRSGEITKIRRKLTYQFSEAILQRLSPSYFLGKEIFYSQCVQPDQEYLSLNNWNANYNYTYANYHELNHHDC
Outline: as §1

[8] = molecular target: ELF4 (Homo sapiens, UniProt Q99607 1-663); conditions: protein: recombinant; tags: N-terminal GST; dsDNA, one strand shown
Sequence of ELF4 (Q99607 whole entry): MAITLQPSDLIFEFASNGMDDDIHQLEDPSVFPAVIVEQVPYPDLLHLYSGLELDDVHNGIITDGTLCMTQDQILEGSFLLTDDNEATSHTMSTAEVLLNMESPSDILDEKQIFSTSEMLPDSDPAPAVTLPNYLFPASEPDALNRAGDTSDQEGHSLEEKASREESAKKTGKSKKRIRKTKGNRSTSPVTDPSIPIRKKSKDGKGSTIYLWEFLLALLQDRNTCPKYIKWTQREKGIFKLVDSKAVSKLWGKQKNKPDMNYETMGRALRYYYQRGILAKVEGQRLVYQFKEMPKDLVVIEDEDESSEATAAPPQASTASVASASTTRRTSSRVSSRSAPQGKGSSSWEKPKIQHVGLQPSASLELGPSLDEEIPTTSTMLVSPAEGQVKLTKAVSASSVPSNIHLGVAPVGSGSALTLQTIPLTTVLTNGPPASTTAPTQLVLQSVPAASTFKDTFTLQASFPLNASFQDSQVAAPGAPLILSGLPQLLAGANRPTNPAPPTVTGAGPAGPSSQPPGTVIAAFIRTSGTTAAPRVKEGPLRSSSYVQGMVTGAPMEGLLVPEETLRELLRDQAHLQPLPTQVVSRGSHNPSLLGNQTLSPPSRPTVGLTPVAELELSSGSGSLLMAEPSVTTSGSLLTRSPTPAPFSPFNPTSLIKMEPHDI
Outline: as §1

[9] = molecular target: T6, ETV2 (Homo sapiens, UniProt O00321 1-342); conditions: protein: recombinant; tags: N-terminal GST; dsDNA, one strand shown
T6 sequence: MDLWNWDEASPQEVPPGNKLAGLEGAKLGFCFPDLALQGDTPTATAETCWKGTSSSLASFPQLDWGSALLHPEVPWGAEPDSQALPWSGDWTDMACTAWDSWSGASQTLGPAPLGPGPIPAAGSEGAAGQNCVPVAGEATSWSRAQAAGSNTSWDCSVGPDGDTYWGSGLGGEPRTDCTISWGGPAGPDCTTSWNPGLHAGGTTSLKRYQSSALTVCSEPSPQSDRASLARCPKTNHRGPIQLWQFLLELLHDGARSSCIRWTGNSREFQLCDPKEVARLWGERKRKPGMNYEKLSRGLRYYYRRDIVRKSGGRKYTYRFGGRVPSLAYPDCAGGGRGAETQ
Outline: as §1

[10] = molecular target: T7, ELF3 (Homo sapiens, UniProt P78545 1-371); conditions: protein: recombinant; tags: N-terminal GST; dsDNA, one strand shown
T7 sequence: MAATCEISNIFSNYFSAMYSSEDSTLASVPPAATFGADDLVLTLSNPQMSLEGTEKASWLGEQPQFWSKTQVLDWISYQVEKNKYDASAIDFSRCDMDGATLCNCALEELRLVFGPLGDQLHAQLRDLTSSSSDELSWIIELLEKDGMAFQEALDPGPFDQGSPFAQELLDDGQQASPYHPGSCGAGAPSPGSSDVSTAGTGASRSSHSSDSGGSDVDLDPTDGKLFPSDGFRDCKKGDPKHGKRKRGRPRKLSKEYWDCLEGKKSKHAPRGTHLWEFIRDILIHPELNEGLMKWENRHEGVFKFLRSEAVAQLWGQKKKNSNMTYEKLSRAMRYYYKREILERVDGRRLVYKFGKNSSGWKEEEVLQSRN
Outline: as §1

[11] = molecular target: CRX (Homo sapiens, UniProt O43186 1-299); conditions: protein: recombinant; tags: N-terminal GST; dsDNA, one strand shown
Sequence of CRX (O43186 whole entry): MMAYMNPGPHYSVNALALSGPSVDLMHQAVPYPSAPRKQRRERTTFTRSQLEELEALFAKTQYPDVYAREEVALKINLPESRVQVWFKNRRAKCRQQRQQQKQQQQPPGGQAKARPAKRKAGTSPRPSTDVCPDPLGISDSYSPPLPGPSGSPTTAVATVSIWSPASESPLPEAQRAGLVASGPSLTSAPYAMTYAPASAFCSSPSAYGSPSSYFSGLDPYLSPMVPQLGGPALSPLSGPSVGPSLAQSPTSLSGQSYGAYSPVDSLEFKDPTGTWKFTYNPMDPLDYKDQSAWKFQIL
Outline: as §1

[12] = molecular target: ETV1 (Homo sapiens, UniProt P50549 1-477); conditions: protein: recombinant; tags: N-terminal GST; dsDNA, one strand shown
Sequence of ETV1 (P50549 whole entry): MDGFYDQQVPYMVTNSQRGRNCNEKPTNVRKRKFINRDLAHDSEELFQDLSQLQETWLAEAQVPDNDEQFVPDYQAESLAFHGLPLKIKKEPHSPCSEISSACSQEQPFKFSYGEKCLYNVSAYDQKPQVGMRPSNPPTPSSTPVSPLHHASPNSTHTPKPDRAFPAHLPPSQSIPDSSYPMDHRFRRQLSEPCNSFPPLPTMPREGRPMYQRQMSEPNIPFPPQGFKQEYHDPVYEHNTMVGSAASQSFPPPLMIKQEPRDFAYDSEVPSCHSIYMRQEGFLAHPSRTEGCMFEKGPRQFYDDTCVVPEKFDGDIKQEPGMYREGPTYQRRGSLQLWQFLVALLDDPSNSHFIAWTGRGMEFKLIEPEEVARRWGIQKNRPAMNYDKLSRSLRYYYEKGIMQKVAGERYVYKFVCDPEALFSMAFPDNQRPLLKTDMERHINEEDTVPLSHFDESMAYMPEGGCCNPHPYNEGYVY
Outline: as §1

[13] = molecular target: T8, ETV3L (Homo sapiens, UniProt Q6ZN32 1-361); conditions: protein: recombinant; tags: N-terminal GST; dsDNA, one strand shown
T8 sequence: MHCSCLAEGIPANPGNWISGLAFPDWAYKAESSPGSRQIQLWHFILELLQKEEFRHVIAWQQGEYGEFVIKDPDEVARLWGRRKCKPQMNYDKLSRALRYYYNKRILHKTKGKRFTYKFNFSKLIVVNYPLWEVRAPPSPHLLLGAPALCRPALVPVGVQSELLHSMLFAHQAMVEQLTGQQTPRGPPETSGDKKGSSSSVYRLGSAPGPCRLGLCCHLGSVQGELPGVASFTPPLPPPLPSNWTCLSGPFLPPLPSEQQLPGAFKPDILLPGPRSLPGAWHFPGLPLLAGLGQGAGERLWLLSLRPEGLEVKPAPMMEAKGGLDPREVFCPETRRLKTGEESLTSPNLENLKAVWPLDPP
Outline: as §1

[14] = molecular target: T9, SPDEF (Homo sapiens, UniProt O95238 1-335); conditions: protein: recombinant; tags: N-terminal GST; dsDNA, one strand shown
T9 sequence: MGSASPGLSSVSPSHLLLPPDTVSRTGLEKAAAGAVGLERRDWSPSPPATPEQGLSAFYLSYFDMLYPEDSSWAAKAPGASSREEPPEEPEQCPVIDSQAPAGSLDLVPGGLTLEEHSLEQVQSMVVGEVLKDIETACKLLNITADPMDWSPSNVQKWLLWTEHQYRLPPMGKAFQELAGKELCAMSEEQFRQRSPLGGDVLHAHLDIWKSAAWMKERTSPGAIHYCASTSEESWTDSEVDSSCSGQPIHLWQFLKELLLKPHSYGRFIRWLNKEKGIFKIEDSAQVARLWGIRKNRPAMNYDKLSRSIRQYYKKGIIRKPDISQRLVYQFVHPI
Outline: as §1

[15] = molecular target: ELF1 (Homo sapiens, UniProt P32519 1-619); conditions: protein: recombinant; tags: N-terminal GST; dsDNA, one strand shown
Sequence of ELF1 (P32519 whole entry): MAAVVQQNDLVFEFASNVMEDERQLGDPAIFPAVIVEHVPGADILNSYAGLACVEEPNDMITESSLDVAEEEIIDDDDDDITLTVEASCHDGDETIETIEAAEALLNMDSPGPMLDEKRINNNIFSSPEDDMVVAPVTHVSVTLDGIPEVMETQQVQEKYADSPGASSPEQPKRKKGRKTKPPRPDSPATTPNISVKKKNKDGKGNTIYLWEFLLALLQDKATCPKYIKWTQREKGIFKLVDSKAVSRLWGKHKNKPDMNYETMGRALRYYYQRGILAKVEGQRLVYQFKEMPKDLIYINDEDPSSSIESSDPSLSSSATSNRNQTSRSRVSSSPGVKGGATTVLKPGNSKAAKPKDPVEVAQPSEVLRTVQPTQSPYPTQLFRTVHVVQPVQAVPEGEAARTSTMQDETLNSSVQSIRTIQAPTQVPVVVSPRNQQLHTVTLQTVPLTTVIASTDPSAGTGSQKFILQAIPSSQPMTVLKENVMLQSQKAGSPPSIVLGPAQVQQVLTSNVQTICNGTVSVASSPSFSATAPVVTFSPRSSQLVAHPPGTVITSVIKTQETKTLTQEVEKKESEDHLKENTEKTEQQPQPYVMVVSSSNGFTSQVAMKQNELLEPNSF
Outline: as §1

[16] = molecular target: SPIB (Homo sapiens, UniProt Q01892 1-262); conditions: protein: recombinant; tags: N-terminal GST; dsDNA, one strand shown
Sequence of SPIB (Q01892 whole entry): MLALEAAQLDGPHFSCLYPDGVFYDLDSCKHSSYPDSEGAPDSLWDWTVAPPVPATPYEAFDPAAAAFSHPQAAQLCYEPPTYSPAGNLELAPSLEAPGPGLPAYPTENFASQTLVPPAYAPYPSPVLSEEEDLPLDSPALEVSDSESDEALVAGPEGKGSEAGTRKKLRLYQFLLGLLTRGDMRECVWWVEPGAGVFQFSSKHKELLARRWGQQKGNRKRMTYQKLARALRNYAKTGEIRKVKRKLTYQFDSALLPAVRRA
Outline: as §1

[17] = molecular target: T10, ELK4 (Homo sapiens, UniProt P28324-2 1-405); conditions: protein: recombinant; tags: N-terminal GST; dsDNA, one strand shown
T10 sequence: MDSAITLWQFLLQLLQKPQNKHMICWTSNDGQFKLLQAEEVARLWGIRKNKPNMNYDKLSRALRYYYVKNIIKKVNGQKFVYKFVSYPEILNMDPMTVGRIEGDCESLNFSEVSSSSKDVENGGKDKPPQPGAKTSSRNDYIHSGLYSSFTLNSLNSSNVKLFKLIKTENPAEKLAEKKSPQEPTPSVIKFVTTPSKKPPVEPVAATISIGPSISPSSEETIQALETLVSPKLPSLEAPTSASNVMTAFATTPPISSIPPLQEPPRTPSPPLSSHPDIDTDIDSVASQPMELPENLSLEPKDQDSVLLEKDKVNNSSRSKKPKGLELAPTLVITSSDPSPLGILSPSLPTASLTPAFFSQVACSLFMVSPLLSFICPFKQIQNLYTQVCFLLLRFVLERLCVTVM
Outline: as §1

[18] = molecular target: T11, ETS2 (Homo sapiens, UniProt P15036 1-469); conditions: protein: recombinant; tags: N-terminal GST; dsDNA, one strand shown
T11 sequence: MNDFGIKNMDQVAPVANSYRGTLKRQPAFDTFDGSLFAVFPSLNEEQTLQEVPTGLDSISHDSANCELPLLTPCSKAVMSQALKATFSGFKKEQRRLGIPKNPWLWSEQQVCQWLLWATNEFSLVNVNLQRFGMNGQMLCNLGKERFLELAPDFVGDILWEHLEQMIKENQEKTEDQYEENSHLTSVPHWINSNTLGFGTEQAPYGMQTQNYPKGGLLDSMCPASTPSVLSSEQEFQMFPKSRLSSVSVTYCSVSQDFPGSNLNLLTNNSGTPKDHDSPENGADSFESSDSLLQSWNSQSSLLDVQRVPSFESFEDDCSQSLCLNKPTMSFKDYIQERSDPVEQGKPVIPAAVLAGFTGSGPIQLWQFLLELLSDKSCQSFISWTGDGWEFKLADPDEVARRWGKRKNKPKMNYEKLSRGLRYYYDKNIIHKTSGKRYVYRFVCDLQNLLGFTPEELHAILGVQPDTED
Outline: as §1

TGGATC
binding signal [1]: 1.01 fold enrichment (6-mer frequency, TF over GST control) | binding signal [2]: 1.02 fold enrichment (6-mer frequency, TF over GST control) | binding signal [3]: 1 fold enrichment (6-mer frequency, TF over GST control) | binding signal [4]: 1.03 fold enrichment (6-mer frequency, TF over GST control) | binding signal [5]: 1.09 fold enrichment (6-mer frequency, TF over GST control) | binding signal [6]: 1.16 fold enrichment (6-mer frequency, TF over GST control) | binding signal [7]: 1.11 fold enrichment (6-mer frequency, TF over GST control) | binding signal [8]: 1.02 fold enrichment (6-mer frequency, TF over GST control) | binding signal [9]: 1.03 fold enrichment (6-mer frequency, TF over GST control) | binding signal [10]: 1.06 fold enrichment (6-mer frequency, TF over GST control) | binding signal [11]: 1.15 fold enrichment (6-mer frequency, TF over GST control) | binding signal [12]: 1.01 fold enrichment (6-mer frequency, TF over GST control) | binding signal [13]: 1.12 fold enrichment (6-mer frequency, TF over GST control) | binding signal [14]: 1.09 fold enrichment (6-mer frequency, TF over GST control)

TGAAAG
binding signal [15]: 1.05 fold enrichment (6-mer frequency, TF over GST control) | binding signal [4]: 1.05 fold enrichment (6-mer frequency, TF over GST control) | binding signal [16]: 1.04 fold enrichment (6-mer frequency, TF over GST control) | binding signal [6]: 1.08 fold enrichment (6-mer frequency, TF over GST control) | binding signal [7]: 1.01 fold enrichment (6-mer frequency, TF over GST control) | binding signal [8]: 1.01 fold enrichment (6-mer frequency, TF over GST control) | binding signal [17]: 1.06 fold enrichment (6-mer frequency, TF over GST control) | binding signal [13]: 1.04 fold enrichment (6-mer frequency, TF over GST control) | binding signal [18]: 1.01 fold enrichment (6-mer frequency, TF over GST control)
